PubChem BioAssay AID1159580 (chemical genetic matrix, 2015)
Several values for one entry are separate records, joined by “and”; a condition that tells them apart may be missing. Equal entries are not always repeated. Screen size: about 5,500 compounds; about 2,000 (36%) were called active. Roughly 18% stayed inconclusive and do not appear here. Rule as the data show it: active = normalized growth mostly below about 0.91 (no sharp cut-off); inconclusive = no clear call, values can overlap the other calls; inactive = mostly above about 0.92. The list shows a part of the results.

Assay: chemical genetic growth profiling, strain panel (AID 1159580);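 also: tested at 20 µM; growth read once vehicle control cultures reached saturation at 30 °C; 1 = growth at the plate median or of vehicle wells; lower values mean less growth of the strain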
Settings: S. cerevisiae deletion strains, growth OD

C[C@H]1[C@H](C)CC[C@]2(C(=O)O)CC[C@]3(C)C(=CCC4[C@@]5(C)C[C@@H](O)[C@H](O)[C@@](C)(CO)C5[C@H](O)C[C@]43C)[C@H]12 (some centres not stated)
normalized growth (locus YAL013W, strain DEP1, stronger effect = lower value): 0.769 (active) | normalized growth (locus YAL021C, strain ccr4, stronger effect = lower value): 1.01 (inactive) | normalized growth (locus YAL026C, strain drs2, stronger effect = lower value): 0.963 (inactive) | normalized growth (locus YAL030W, strain snc1, stronger effect = lower value): 0.973 (inactive) | normalized growth (locus YBL061C, strain skt5, stronger effect = lower value): 0.952 (inactive) | normalized growth (locus YBR009C, strain hhf1, stronger effect = lower value): 0.936 (inactive) | normalized growth (locus YBR021W, strain FUR4, stronger effect = lower value): 0.957 (inactive) | normalized growth (locus YBR023C, strain chs3, stronger effect = lower value): 0.942 (inactive) | normalized growth (locus YBR171W, strain sec66, stronger effect = lower value): 0.951 (inactive) | normalized growth (locus YBR229C, strain ROT2, stronger effect = lower value): 0.987 (inactive) | normalized growth (locus YBR231C, strain swc5, stronger effect = lower value): 0.953 (inactive) | normalized growth (locus YBR279W, strain paf1, stronger effect = lower value): 0.948 (inactive) | normalized growth (locus YCL011C, strain gbp2, stronger effect = lower value): 0.968 (inactive) | normalized growth (locus YCL016C, strain dcc1, stronger effect = lower value): 0.956 (inactive) | normalized growth (locus YCL029C, strain bik1, stronger effect = lower value): 0.981 (inactive) | normalized growth (locus YCL061C, strain MRC1, stronger effect = lower value): 0.971 (inactive) | normalized growth (locus YCL069W, strain vba3, stronger effect = lower value): 0.973 (inactive) | normalized growth (locus YCR088W, strain abp1, stronger effect = lower value): 0.961 (inactive) | normalized growth (locus YDL005C, strain med2, stronger effect = lower value): 0.948 (inactive) | normalized growth (locus YDL035C, strain GPR1, stronger effect = lower value): 0.972 (inactive) | normalized growth (locus YDL040C, strain nat1, stronger effect = lower value): 0.965 (inactive) | normalized growth (locus YDL074C, strain BRE1, stronger effect = lower value): 0.895 (inactive) | normalized growth (locus YDL101C, strain DUN1, stronger effect = lower value): 0.973 (inactive) | normalized growth (locus YDL185W, strain tfp1, stronger effect = lower value): 1.01 (inactive) | normalized growth (locus YDL192W, strain arf1, stronger effect = lower value): 0.91 (active) | normalized growth (locus YDR001C, strain nth1, stronger effect = lower value): 0.969 (inactive) | normalized growth (locus YDR069C, strain doa4, stronger effect = lower value): 0.936 (inactive) | normalized growth (locus YDR101C, strain arx1, stronger effect = lower value): 0.967 (inactive) | normalized growth (locus YDR137W, strain rgp1, stronger effect = lower value): 0.794 (active) | normalized growth (locus YDR150W, strain NUM1, stronger effect = lower value): 0.996 (inactive) | normalized growth (locus YDR159W, strain sac3, stronger effect = lower value): 0.854 (active) | normalized growth (locus YDR162C, strain NBP2, stronger effect = lower value): 0.954 (inactive) | normalized growth (locus YDR195W, strain ref2): 0.84 (active) | normalized growth (locus YDR297W, strain sur2, stronger effect = lower value): 0.96 (inactive) | normalized growth (locus YDR318W, strain mcm21, stronger effect = lower value): 0.982 (inactive) | normalized growth (locus YDR334W, strain swr1, stronger effect = lower value): 0.978 (inactive) | normalized growth (locus YDR335W, strain msn5, stronger effect = lower value): 0.967 (inactive) | normalized growth (locus YDR388W, stronger effect = lower value): 0.911 (active) | normalized growth (locus YDR392W, strain spt3, stronger effect = lower value): 0.916 (inactive) | normalized growth (locus YDR502C, strain sam2, stronger effect = lower value): 0.937 (inactive) | normalized growth (locus YEL003W, strain gim4, stronger effect = lower value): 0.954 (inactive) | normalized growth (locus YEL037C, strain rad23, stronger effect = lower value): 0.969 (inactive) | normalized growth (locus YEL061C, strain CIN8 (second series), stronger effect = lower value): 0.955 (inactive) | normalized growth (locus YEL061C, strain CIN8, stronger effect = lower value): 0.961 (inactive) | normalized growth (locus YER015W, strain faa2, stronger effect = lower value): 0.959 (inactive) | normalized growth (locus YER016W, strain bim1, stronger effect = lower value): 0.971 (inactive) | normalized growth (locus YER110C, stronger effect = lower value): 0.978 (inactive) | normalized growth (locus YER111C, strain swi4, stronger effect = lower value): 0.955 (inactive) | normalized growth (locus YER155C, strain BEM2 (second series), stronger effect = lower value): 0.863 (active) | normalized growth (locus YER155C, strain BEM2, stronger effect = lower value): 0.985 (inactive) | normalized growth (locus YER167W, strain BCK2, stronger effect = lower value): 0.977 (inactive) | normalized growth (locus YFR010W, strain ubp6, stronger effect = lower value): 0.938 (inactive) | normalized growth (locus YGL078C, strain dbp3, stronger effect = lower value): 0.939 (inactive) | normalized growth (locus YGL086W, strain mad1, stronger effect = lower value): 1.18 [resistant] (active) | normalized growth (locus YGL167C, strain pmr1, stronger effect = lower value): 0.962 (inactive) | normalized growth (locus YGL173C, strain kem1, stronger effect = lower value): 0.949 (inactive) | normalized growth (locus YGL227W, strain vid30, stronger effect = lower value): 0.975 (inactive) | normalized growth (locus YGL240W, strain doc1, stronger effect = lower value): 0.886 (active) | normalized growth (locus YGL248W, strain PDE1, stronger effect = lower value): 0.994 (inactive) | normalized growth (locus YGL253W, strain hxk2, stronger effect = lower value): 0.971 (inactive) | normalized growth (locus YGR135W, strain pre9, stronger effect = lower value): 0.943 (inactive) | normalized growth (locus YGR252W, strain gcn5, stronger effect = lower value): 0.849 (inactive) | normalized growth (locus YHR013C, strain ard1, stronger effect = lower value): 1.03 (inactive) | normalized growth (locus YHR027C, strain rpn1, stronger effect = lower value): 0.974 (inactive) | normalized growth (locus YHR030C, strain SLT2, stronger effect = lower value): 1 (inactive) and 0.976 (inactive) | normalized growth (locus YHR079C, strain IRE1 (second series), stronger effect = lower value): 0.968 (inactive) | normalized growth (locus YHR079C, strain IRE1, stronger effect = lower value): 0.979 (inactive) | normalized growth (locus YHR094C, strain hxt1, stronger effect = lower value): 0.977 (inactive) | normalized growth (locus YHR129C, strain ARP1, stronger effect = lower value): 0.998 (inactive) | normalized growth (locus YHR142W, strain chs7, stronger effect = lower value): 0.949 (inactive) | normalized growth (locus YHR200W, strain rpn10, stronger effect = lower value): 0.944 (inactive) | normalized growth (locus YIL066C, strain RNR3, stronger effect = lower value): 0.985 (inactive) | normalized growth (locus YIL073C, strain SPO22, stronger effect = lower value): 1.02 (inactive) | normalized growth (locus YIL125W, strain kgd1, stronger effect = lower value): 0.947 (inactive) | normalized growth (locus YIR030C, strain dcg1, stronger effect = lower value): 0.971 (inactive) | normalized growth (locus YJL092W, strain hpr5, stronger effect = lower value): 0.963 (inactive) | normalized growth (locus YJL095W, strain BCK1 (second series), stronger effect = lower value): 0.972 (inactive) | normalized growth (locus YJL095W, strain BCK1, stronger effect = lower value): 0.944 (inactive) and 0.792 (active) | normalized growth (locus YJL115W, strain asf1, stronger effect = lower value): 0.967 (inactive) | normalized growth (locus YJL129C, strain trk1, stronger effect = lower value): 0.937 (inactive) | normalized growth (locus YJL134W, strain LCB3, stronger effect = lower value): 0.991 (inactive) | normalized growth (locus YJL154C, strain vps35, stronger effect = lower value): 0.968 (inactive) | normalized growth (locus YJL164C, strain tpk1, stronger effect = lower value): 0.944 (inactive) | normalized growth (locus YJL166W, strain qcr8, stronger effect = lower value): 0.948 (inactive) | normalized growth (locus YJL168C, strain set2, stronger effect = lower value): 0.982 (inactive) | normalized growth (locus YJL187C, strain SWE1 (second series), stronger effect = lower value): 0.959 (inactive) | normalized growth (locus YJR043C, strain POL32, stronger effect = lower value): 0.985 (inactive)
